# Compound activity from PubChem BioAssay.
# DRD3 antagonist = qHTS of D3 Dopamine Receptor Antagonist: qHTS. D3R cells, DiscoveRx beta-arrestin luminescence, antagonist mode; hits give low values. max response, negative = inhibition, %. actives 2.5% (n = 360,000). AID 652054, 2013; in the data active = max response below about -50%; inconclusive = no clear call, values can overlap the other calls; note: % is set by controls: 0 for no effect and ±100 for the full control effect
# Target sequence (P35462 whole entry, looked up): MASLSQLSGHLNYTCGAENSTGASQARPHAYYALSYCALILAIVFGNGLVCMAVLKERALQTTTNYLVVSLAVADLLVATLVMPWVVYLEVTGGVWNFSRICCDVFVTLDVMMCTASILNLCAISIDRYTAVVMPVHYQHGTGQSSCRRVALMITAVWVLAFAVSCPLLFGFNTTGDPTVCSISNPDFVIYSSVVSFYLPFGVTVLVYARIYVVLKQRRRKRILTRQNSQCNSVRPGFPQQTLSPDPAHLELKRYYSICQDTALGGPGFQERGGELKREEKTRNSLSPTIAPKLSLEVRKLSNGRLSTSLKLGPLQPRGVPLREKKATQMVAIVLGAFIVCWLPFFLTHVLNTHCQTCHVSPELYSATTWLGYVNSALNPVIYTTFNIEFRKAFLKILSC
#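 Cells plated overnight at 1500 cells/well, then exposed to library compounds with dopamine controls for 90 minutes at 37 degrees C. DiscoveRx reagent added for 30–60 minutes at room temperature; luminescence read, quantitative HTS format.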
# DRD3 agonist = qHTS of D3 Dopamine Receptor Agonist: qHTS. D(3) dopamine receptor (Homo sapiens), P35462. D3R DiscoveRx beta-arrestin cells, luminescence, 90 min. max activation, %. actives 0.58% (n = 410,000). AID 652048, 2013; in the data active = max activation above about 30%; note: 0% is about no effect
#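 Cells at 1500/well, incubated overnight, then treated with pinned compounds (dopamine as control) for 90 min at 37 degrees C. DiscoveRx reagent added for 30 - 60 minutes at room temperature; luminescence read.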
# a7 integrin act = qHTS for Activators of Integrin-Mediated Alleviation for Muscular Dystrophy. actives 0.064% (n = 350,000). Potency, µM (highest dose often 38.3 µM), without a hit: at the highest dose activation, actives largely listed as activators. alpha7betagal myoblasts, beta-gal FDG fluorescence, 48 h; active = well fitted activation curve with a large enough effect; inconclusive = small, poorly fitted or top-dose-only effect; inactive = no such curve, though single readings can be large or run the other way;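 note: potency is the fitted concentration of half-maximal effect; 100% = response of the positive control SU9516; nearly all actives have a fitted effect of over 60% in size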
#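 Alpha7betagal+/- myoblasts (passage 13) were plated 16-24 hr, then exposed to compounds (1:260 dilution of DMSO stock) for 48 hours at 37C. After MPER lysis, β-galactosidase reporter activity was read as FDG fluorescence (ex 480/em 540) after 30 minutes.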
# An asterisk follows results filed as active; u = inconclusive; x = not tested or not shown; [ ] = dose if it differs, or a comment. The list is not random: actives were taken first. Their share in the collection is about 2.9%.
SMILES,DRD3 antagonist,DRD3 agonist,a7 integrin act
COc1ccc(NC(=O)c2cc(C)nc3c2c(C)nn3-c2cccc(Cl)c2C)c(OC)c1,x,-5,x
COc1cc(CN2CCN(Cc3ccccc3C(F)(F)F)CC2)cc(OC)c1OC,-20,-6,-6%
O=C(CC(=O)NCCc1ccccc1)NCCc1ccccc1,2,2,-9%
Cc1ccc2nc3c(c(N)c2c1)CCN3c1ccccc1,-77*,-6,-37%
Cn1c(SCc2ccc(Br)cc2)nc2ccccc2c1=O,17,15,-10%
O=C(c1ccc2ccccc2c1)N1CCN(c2ccc(C(F)(F)F)cn2)CC1,61,4,-6%
CN(C)CCO[C@@H](c1ccc(Cl)cc1)c1ccccn1,u,-9,5%
O=C(CCS(=O)(=O)Cc1ccccc1)Nc1nc2c(s1)CCCC2,-103*,-11,-68%
CCCCCCCC(=O)NNC(=O)c1c(O)c2ccccc2n(CC)c1=O,7,1,22%
Cc1cccc(Cn2cnc3c(nnn3Cc3ccccc3F)c2=O)c1,3,56*,38%
CCN(CC)CCCN(Cc1cc2cc3c(cc2[nH]c1=O)OCO3)C(=S)NCCCOC,-4,-11,-1%
CCOC(=O)C1(Cc2ccccc2C(F)(F)F)CCN(CC2CC2)CC1,7,-22,-16%
Cc1ccccc1C(NC(=O)C1CCN(Cc2ccc(Oc3ccccc3)cc2)CC1)c1ccsc1 (stereo not given),-56*,-14,x
Cc1ccc(C(C)NC(=O)c2cccs2)cc1C (stereo not given),2,-1,-17%
CCCCN(CCCC)CCNC(=O)c1cn(C)c2ccc(S(=O)(=O)N(C)C3CCCCC3)cc2c1=O,-4,-10,10µM*
COc1c(Br)cc(Br)cc1/C=N/NC(=O)c1ccncc1,-80*,-9,-67%
COc1ccc(NC(=O)c2c(C)nn(Cc3ccccc3)c2Cl)cc1S(=O)(=O)N1CCOCC1,-2,2,11%
O=[N+]([O-])c1c(NCCO)cc(N2CCCCCC2)c2nonc12,-2,0,u
O=C(CN(C(=O)CNS(=O)(=O)c1ccccc1)C1CCCC1)NCC1CCCO1 (stereo not given),-53*,2,-19%
COc1ccc(CCNC(=O)CC2SC(=NCc3ccccc3OC)NC2=O)cc1 (stereo not given),-12,5,-27%
CCC(CC)c1nnc(NC(=O)Cc2cccs2)s1,27,8,10%
CC1CCN(CCOCCOc2ccccc2-c2ccccc2)CC1,-82*,-20,-45%
CC1(C)CC(=O)C(C=Nc2ccccc2Sc2ccccc2)=C(O)C1,-54*,-18,12%
COc1cc(/C=C/C(=O)OC2CC3CCC2(C)C3(C)C)ccc1O (stereo not given),-50*,-2,-38%
Cc1ncc(S(=O)(=O)c2ccc(Cl)cc2)c(-c2ccccc2)n1,25,-12,-1%
SMILES,DRD3 antagonist,DRD3 agonist,a7 integrin act
COc1ccc(CN2CCN(Cc3ccc(C)cc3)CC2)c(OC)c1,-50*,-38,-46%
CC(C)C[C@H]1CNC(=S)N1C[C@H]1CCCN1C[C@H](Cc1ccccc1)N1C[C@H](Cc2ccc(O)cc2)N(CC2CCCCC2)C1=S,21,13,x
CCOc1ccccc1NC(=O)CN(c1cc(C)cc(C)c1)S(=O)(=O)c1c(C)nn(C)c1C,x,-4,x
Cc1oc(-c2nc3ccccc3n2C)cc1C(=O)c1ccccc1,-60*,3,-20%
Cc1nnc(SCC(=O)Nc2cccc(S(N)(=O)=O)c2)n1-c1ccccc1,-2,0,-53%
O=C(Nc1cnc2ccccc2c1)N1CCOCC1,-67*,-5,-2%
Cc1cc(NC(=O)CSc2nc3[nH]c(=O)cc(O)c3s2)ccc1Br,16,-5,-36%
Cc1noc2ncnc(N3CCCC(C(=O)NCCC(C)C)C3)c12 (stereo not given),x,12,x
O=S(=O)(Nc1nc2ccccc2nc1NCc1ccco1)c1ccc(Cl)cc1,-29,7,-38%
Cc1cccc(Cn2cc(/C=C/[N+](=O)[O-])c3ccccc32)c1,-24,-2,-69%
Cc1cc(NC(=O)c2cccn2-c2nnc(N3CCCCC3)s2)ccc1Br,x,-26,x
O=C(CNC(=O)c1cccc(F)c1)N/N=C/c1cc(Br)ccc1OCc1ccccc1,u,-12,10µM*
NS(=O)(=O)c1ccc(NC(=S)NC(=O)c2ccco2)cc1,u,-10,1%
COc1ccc(C)cc1NC(=O)NC1CCN(Cc2ccccc2)CC1,-83*,-25,-29%
COc1ccc(Cn2c(CO)cnc2SCc2ccc(F)cc2)cc1,x,-1,x
COc1ccc(NC(=O)c2ccc(C)cc2)c(OC)c1,-28,-7,9%
COc1ccc(N2CCN(C(=O)c3ccc(S(=O)(=O)NCc4ccco4)cc3)CC2)cc1,-11,-1,-18%
O=[N+]([O-])c1cc(S(=O)(=O)C(F)(F)F)ccc1Sc1nc2ccccc2s1,-95*,-14,-58%
CCOc1ccc(-c2nnn(CC(=O)Nc3cccc(OC)c3)n2)cc1OCC,-12,3,-28%
COc1ccc(-n2nnnc2S(=O)(=O)Cc2ccc(C(=O)O)cc2)cc1,36,5,-63%
CCOC(=O)Cn1c(=O)n(CC2CCCO2)c2nc(-c3ccc(C(C)C)cc3)nc(C(N)=O)c21 (stereo not given),x,5,x
CN(C)C(CNC(=O)CCNC(=O)c1ccc(Br)cc1)c1ccco1 (stereo not given),10,-4,-8%
O=C(O)c1ccc(Cl)cc1NC(=O)C1CCN(S(=O)(=O)c2cccs2)CC1,-4,-6,9%
CC(C)c1nc2ccccc2c2nnc(SCC(=O)NCc3ccco3)n12,16,7,-2%[7.66 µM]
CCCCn1c(N)c(N(CCOC)C(=O)c2cc(-c3ccc(OC)c(OC)c3)nc3ccccc23)c(=O)[nH]c1=O,-4,5,4%
SMILES,DRD3 antagonist,DRD3 agonist,a7 integrin act
CCNC(=O)C1CCCN(C(=O)c2ccc(OC)c(OC)c2)CC1 (stereo not given),20,79*,x
Cn1c(C=O)c(C#CC(C)(C)O)c2ccccc21,17,12,2%
CCN(CC)C(=O)c1ccc2nc([C@@H]3O[C@H](CO)[C@H](O)[C@H](O)[C@H]3O)[nH]c2c1,7,2,x
O=C(NNC(=S)Nc1cccc2ccccc12)c1cccc(Br)c1,u,0,-13%
C/C(=N\O)c1cc(Cl)cc(Cl)c1O,-14,-3,-26%
OCCC1CN(Cc2cccs2)CCN1Cc1ccccc1 (stereo not given),-24,-19,8%
CCN1CCCC(NC(=O)c2cc([N+](=O)[O-])ccc2OC)C1 (stereo not given),-60*,-26,9%
